“And” between values parts separate entries of the source, which are not always exact repeats. Equal values may be shown once. About 5,700 (36%) of roughly 16,000 compounds were called active. Another 24% or so got no clear call; they are omitted. The call rests on the fitted dose curve; in most records, active means well fitted curve in the direction sought with a large enough effect; inconclusive means small, poorly fitted or top-dose-only effect, or effect the other way; inactive means no such curve, though single readings can be large or run the other way. This is one part of the list.
Biological target: Cytochrome P450 1A2 (Homo sapiens) (UniProt P05177)
Assay: Cytochrome panel assay with activity outcomes
Conditions: recombinant CYP, pro-luciferin dealkylation, luminescence, p450-cyp1a2; series mostly up to 57.1 µM; activity, negative = inhibition: at the top concentration
On the % scale 0 is the no-effect control and ±100 the full control effect.

Cytochrome P450 1A2 (Homo sapiens), sequence (P05177 whole entry, looked up): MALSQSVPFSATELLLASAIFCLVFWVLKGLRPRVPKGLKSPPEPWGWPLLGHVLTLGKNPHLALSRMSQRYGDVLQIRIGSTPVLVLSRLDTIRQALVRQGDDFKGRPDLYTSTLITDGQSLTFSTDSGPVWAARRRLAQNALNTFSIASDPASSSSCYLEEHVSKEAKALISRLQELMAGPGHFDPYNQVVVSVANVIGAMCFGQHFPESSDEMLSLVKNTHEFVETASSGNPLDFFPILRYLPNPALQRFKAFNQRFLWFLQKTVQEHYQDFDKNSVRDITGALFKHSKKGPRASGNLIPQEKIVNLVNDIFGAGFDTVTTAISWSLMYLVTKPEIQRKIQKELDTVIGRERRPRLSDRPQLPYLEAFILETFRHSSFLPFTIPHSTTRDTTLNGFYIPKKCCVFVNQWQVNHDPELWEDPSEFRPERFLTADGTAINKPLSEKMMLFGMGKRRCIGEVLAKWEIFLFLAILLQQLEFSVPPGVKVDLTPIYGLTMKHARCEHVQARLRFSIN

| Structure (SMILES) | activity, negative = inhibition | AC50 |
| --- | --- | --- |
| O=C(CN1C(=O)c2cccc3cccc(c23)C1=O)N1CCCCCC1 | – | 14.1 µM (active) |
| COCCn1c(=O)c(-c2ccc(Cl)cc2)nc2cnc(Oc3ccccc3)nc21 | – | 0.794 µM (active) |
| Cc1cccc(C)c1OC[C@H](C)N | – | 2.51 µM (active) and 398 nM (active) |
| C#CCCCO/N=C1/C[C@@H](O)[C@@H](O)[C@@H]2[C@H]3C(=O)N(c4ccc(F)cc4F)C(=O)[C@@H]3CC[C@H]12 | -9.85% [at 11.4 µM] (inactive) | – |
| CCCNc1[nH]c(=O)n(C)c(=O)c1N=O | 0.913% (inactive) | – |
| O=C(COc1ccccc1-c1ccccc1)N/N=C/c1cccc2ccccc12 | – | 0.794 µM (active) |
| Cc1ccccc1CNc1ncnc2c1ncn2[C@@H]1O[C@@H](CO)[C@H](O)[C@@H]1O | -18.9% (inactive) | – |
| COc1ccc2[nH]cc(CCNc3cc(-c4cccc(C#N)c4)ncn3)c2c1 | – | 0.794 µM (active) |
| CCCCOc1ccc(C(=O)NCc2ccco2)cc1 | – | 1.26 µM (active) |
| COc1ccc(CNCCC(c2ccc(OC(C)C)cc2)C(C)C)cc1OC (stereo not given) | – | inactive |
| Cn1cc(C(=O)OCC2CCN(CCNS(C)(=O)=O)CC2)c2ccccc21 | – | 15.8 µM (active) |
| O=C1CC(N2CCN(C(c3ccccc3)c3ccccc3)CC2)C(=O)N1Cc1ccc(N2CCCC2=O)cc1 (stereo not given) | 0.781% (inactive) | – |
| N#CCCn1c(=O)c(-c2ccc(Cl)cc2)nc2cnc(Oc3cccc(Cl)c3)nc21 | -14.7% (inactive) | – |
| Cc1c(Cl)cnc(NC(=O)COC(=O)CCS(=O)(=O)c2ccccc2)c1Cl | – | 11.2 µM (active) |
| COc1ccccc1CNC(=O)Cn1nnc(-c2ccncc2)n1 | – | 12.6 µM (active) |
| Cn1c(=O)c2c(nc(Cc3ccccc3)n2CC(=O)O)n(C)c1=O | -13.2% [at 2.29 µM] (inactive) | – |
| COc1cccc(/C=N/n2nnc3c(cnn3-c3ccccc3)c2=O)c1 | -27.9% (inactive) | – |
| CC12CCC(C(=O)Nc3ccccc3Br)(C/C1=N\O)C2(C)C (stereo not given) | -3.81% (inactive) | – |
| CN(C)c1ncc2nc(-c3cc(F)cc(F)c3)c(=O)n(CCC#N)c2n1 | -15.7% (inactive) | – |
| FC(F)(F)c1ccccc1-c1nc(NCCN2CCOCC2)c2ccccc2n1 | – | 12.6 µM (active) |

| Structure (SMILES) | activity, negative = inhibition | AC50 |
| --- | --- | --- |
| CC(=O)NCCNc1ncnc2ccc(-c3ccoc3)cc12 | – | 12.6 µM (active) |
| COc1ccccc1CN1CCCC2(CCN(C(=O)c3cnccn3)CC2)C1 | -19.3% (inactive) | – |
| c1ccc(/C(=N/Nc2nc3ccccc3s2)c2ccccn2)cc1 | – | 3.16 µM (active) |
| c1ccc(CNc2nc(-c3ccoc3)nc3ccccc23)cc1 | – | 0.631 µM (active) |
| CCc1nnc(NC(=O)CCC(=O)NCc2ccccc2OC)s1 | 11% (inactive) | – |
| N#C/C(=C\c1ccc(O)c(O)c1)C(=O)Nc1ccccc1 | – | 0.501 µM (active) |
| CNC[C@H](O)[C@H](O)[C@H](O)[C@H](O)CO | -4.07% [at 25.6 µM] (inactive) | – |
| Cc1cccc(CNc2ncnc3ccc(-c4cccc(C#N)c4)cc23)c1 | – | 0.631 µM (active) |
| CCn1c(N)nc2ccccc21 | – | 25.1 µM (active) |
| C[N+](C)(C)c1nc(N)nc2c1ncn2[C@H]1O[C@@H](CO)[C@@H](O)[C@H]1O | -4.9% [at 2.29 µM] (inactive) | – |
| O=C(Cc1c[nH]c2ccccc12)OCC(=O)c1ccccc1 | – | 12.6 µM (active) |
| COc1ccc(-n2c(=O)c(-c3cccs3)nc3cnc(N4CCNCC4)nc32)cc1 | – | 5.01 µM (active) |
| COCCCNC(=O)C(=O)N/N=C/c1ccc(OCC(=O)Nc2cccc(Cl)c2C)c(OC)c1 | -23.7% (inactive) | – |
| CC(C)=NOC[C@@H](O)COCc1ccco1 | 4.83% [at 11.4 µM] (inactive) | – |
| CCOc1ccc(NC(=O)Cn2nnc(C(=O)NCc3ccccc3OC)c2N)cc1 | -18.2% (inactive) | – |
| Clc1ccccc1C(Nc1ncccn1)Nc1ncccn1 | -16.9% [at 11.4 µM] (inactive) | – |
| COc1cc(C2C(=O)N(C3CCCC3)CC(=O)N2Cc2ccco2)ccc1OC(C)C (stereo not given) | -9.22% (inactive) | – |
| COc1ccc(-c2cc(C(F)F)nc(-n3nc(C)cc3C)n2)cc1 | – | 1.78 µM (active) |
| CCOc1ccc(-n2c(N)c(C(=O)NCc3cccnc3)sc2=S)cc1 | -14.8% (inactive) | – |
| Cc1ccccc1-c1nc(NC2CC2)c2ccccc2n1 | – | 0.501 µM (active) |

| Structure (SMILES) | activity, negative = inhibition | AC50 |
| --- | --- | --- |
| COc1ccc(N2C(=O)CSC2c2cccc(F)c2)c(OC)c1 (stereo not given) | -16.7% (inactive) | – |
| Cc1nc2cnc(N3CCNCC3)nc2n(Cc2cccs2)c1=O | – | 0.631 µM (active) |
| Cc1ccc(N[C@H](c2ccccc2)c2ccc3cccnc3c2O)cc1 | -24.5% [at 2.29 µM] (inactive) | – |
| COc1cccc(CNC(=O)C2CCN(S(=O)(=O)N3CCCCC3)CC2)c1 | -8.64% (inactive) | – |
| O=C1C[C@@H](O)[C@@H](O)[C@H]2[C@@H]3C(=O)N(c4cccc(Oc5ccccc5)c4)C(=O)[C@@H]3CC[C@H]12 | 0.387% [at 11.4 µM] (inactive) and -5.49% [at 11.4 µM] (inactive) | – |
| O=C(NCCc1ccc(Cl)cc1)Nc1cccc(Cl)c1 | – | 4.47 µM (active) |
| CC(=O)Nc1ccc(Sc2ncccc2C(=O)Nc2ccc(F)cc2)cn1 | 4.19% (inactive) | – |
| Cc1ccc(C2/C(=C(/O)c3ccccc3)C(=O)C(=O)N2CCN2CCOCC2)o1 (stereo not given) | -25.3% (inactive) | – |
| CCN(CC)CCCNC(=O)CC1Sc2ccccc2NC1=O (stereo not given) | -13.3% (inactive) | – |
| CC(C)C(NS(=O)(=O)c1cccc2nsnc12)C(=O)N1CCc2ccccc2C1 (stereo not given) | -21.9% (inactive) | – |
| O=C(Oc1ccc2c(c1)CN(Cc1ccccc1)CO2)c1ccccc1 | -14.3% [at 2.29 µM] (inactive) | – |
| NCCSC[C@H](N)C(=O)O | -0.987% [at 11.4 µM] (inactive) | – |
| CN(C)C(=O)c1ccc(-c2ccc3ncnc(N(C)C)c3c2)cc1 | – | 20 µM (active) |
| Cc1cc(NC(=O)c2ccc(S(=O)(=O)Nc3ccccc3)cc2)no1 | – | 5.01 µM (active) |
| O=S(=O)(Nc1ccc(Cc2ccncc2)cc1)c1ccc(Cl)c(Cl)c1 | – | 0.126 µM (active) |
| CC(=O)NC1=NN(c2ccccc2)C(=O)C1 | -12.4% (inactive) | – |
| Fc1ccc(Cn2c(SCc3ccc(F)c(C(F)(F)F)c3)nnc2C(F)(F)F)cc1 | -29.4% (inactive) | – |
| COc1ccc(CNC(=O)CN(CC2CCCO2)C(=O)CNS(=O)(=O)c2ccccc2)cc1 (stereo not given) | -14.5% (inactive) | – |
| O=[N+]([O-])c1ccc(N2CCCCC2)c(Cl)c1N1CCCCC1 | – | 2 µM (active) |
| CCOC(=O)CCN1C(=O)[C@H]2[C@H]3[C@H](O)[C@H](O)C/C(=N/OCC(C)C)[C@H]3CC[C@@H]2C1=O | -11.8% [at 11.4 µM] (inactive) | – |

— PubChem BioAssay AID1851 (National Center for Advancing Translational Sciences (NCATS), 2009)
